Rab9 prom act = activators of Rab9 promoter | Huh7 Rab9 promoter-luciferase reporter, luminescence, 24 h | Potency, µM (doses to about 9.22 µM), without a hit: at the top dose activation, negative = inhibition, actives largely listed as activators | 2.8% of 320,000 active; further: % of control where 0% means no effect; nearly all actives have a fitted effect of over 60% in size
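Measured in stably transfected Huh7 cells bearing a Rab9 promoter–luciferase construct: 24 h compound treatment at 37 °C, followed by luminescence detection.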
ELG1 repair inh = inhibitors of ELG1-dependent DNA repair in HEK293T cells; HEK293T ELG1-luciferase reporter, luminescence, 16 h; DNA damage induced by 5-fluorouridine; Potency, µM (series often up to 46.1 µM), without a hit: top-dose activity change, negative = inhibition, actives largely listed as inhibitors; 2.3% of 330,000 active; AID 504467; further: on the % scale 0 is the no-effect control and ±100 the full control effect; nearly all actives have a fitted effect of over 55% in size
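Luminescence from the luciferase reporter, measured 30 min after ONE-Glo reagent at room temperature, was the read-out. Beforehand, 2,000 cells per well were exposed for 16 hr at 37 °C to 5-fluorouridine together with compound or vehicle.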
NPC1 prom act = NPC1 promoter activation; 2.4% of 320,000 active; Huh7 NPC1 promoter luciferase reporter, 24 h; Potency, µM (doses to about 9.22 µM), inactives show at the highest dose activation, hits mostly activators; AID 485313; further: % of control where 0% means no effect; nearly all actives have a fitted effect of over 60% in size
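Compounds in DMSO were transferred onto Huh7 NPC1-luciferase reporter cells pre-incubated 2 h; after 24 h at 37 °C, Amplite reagent was dispensed and luminescence recorded 10 min later.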
ELG1 genotoxic = induces genotoxicity in HEK293T cells with luciferase-tagged ELG1 | HEK293T ELG1-luciferase reporter, luminescence, 16 h | Potency, µM (top dose mostly 46 µM), inactives show at the top dose activity change, positive = activation, hits mostly activators | 1.3% of 330,000 active | AID 504466; further: % of control where 0% means no effect; nearly all actives have a fitted effect of over 60% in size
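HEK293T cells expressing luciferase-tagged ELG1 were exposed to compound or DMSO vehicle for 16 hr at 37 °C and 5% CO2. Luciferase activity was then measured with ONE-Glo after 30 min at room temperature.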
SMN2 splice up = enhancers of SMN2 splice variant expression. HEK293 SMN2-luciferase splicing reporter, luminescence, 30-36 h. Potency, µM (top dose mostly 46.1 µM), for the others: top-dose activity change, positive = activation, most hits filed as activators. 2.8% of 210,000 active. AID 1458; further: % of control where 0% means no effect; nearly all actives have a fitted effect of over 55% in size
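qHTS luciferase splicing reporter: luminescence rises when SMN2 exon 7 is included in transfected HEK293 cells. Compound exposure lasted 30-36 h at 37C, with 4.5 mM final sodium butyrate as control, followed by a ONE-Glo read.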
FLuc counter = firefly luciferase modulation, counter-screen for miR-21 project; P08659; purified FLuc, Km substrates, luminescence inhibition; Potency, µM (series often up to 57.5 µM), inactives show at the top dose activity change, negative = inhibition, most hits filed as inhibitors; 6.9% of 360,000 active; AID 588342;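 further: plate controls were vehicle for no effect and reference inhibitor for full effect; nearly all actives have a fitted effect of over 55% in size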
Target sequence (P08659 whole entry, looked up): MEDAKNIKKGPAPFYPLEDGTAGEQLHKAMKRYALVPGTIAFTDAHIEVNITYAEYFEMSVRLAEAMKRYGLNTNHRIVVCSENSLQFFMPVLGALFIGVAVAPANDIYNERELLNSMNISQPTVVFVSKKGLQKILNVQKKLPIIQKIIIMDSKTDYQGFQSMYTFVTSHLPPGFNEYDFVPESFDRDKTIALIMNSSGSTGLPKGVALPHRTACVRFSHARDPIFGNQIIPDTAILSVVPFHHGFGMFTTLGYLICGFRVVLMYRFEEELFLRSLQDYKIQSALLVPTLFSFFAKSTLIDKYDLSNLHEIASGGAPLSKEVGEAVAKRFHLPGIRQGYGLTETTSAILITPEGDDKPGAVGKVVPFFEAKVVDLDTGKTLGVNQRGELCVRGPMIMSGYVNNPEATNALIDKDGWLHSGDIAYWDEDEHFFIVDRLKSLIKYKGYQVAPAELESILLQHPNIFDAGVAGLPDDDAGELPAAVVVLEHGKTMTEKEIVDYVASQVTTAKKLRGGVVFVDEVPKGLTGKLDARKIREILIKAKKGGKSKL
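Purified P. pyralis luciferase, 10 nM final, with Km-level 10 uM D-luciferin and 10 uM ATP in 50 mM Tris acetate pH 7.5, 10 mM Mg acetate, 0.01% Tween-20, 0.05% BSA; 6-point qHTS titration about 60 µM downward; luminescence read.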
Numbers without * were called inactive; ? = inconclusive; nt = no result given. Sampled rows, rich in hits. Any-hit rate of the full collection: about 9.3%. The call rests on the fitted dose curve; in most records, active means well fitted curve in the direction sought with a large enough effect; inconclusive means small, poorly fitted or top-dose-only effect, or another doubt; inactive means no such curve, though single readings can be large; an effect the other way counts as inactive or inconclusive. Potency means the concentration at half of the fitted maximal effect.

SMILES	Rab9 prom act	ELG1 repair inh	NPC1 prom act	ELG1 genotoxic	SMN2 splice up	FLuc counter
O=C(CCCOc1ccc(Cl)cc1)N1CCCCC1	3.5µM*	?	27%	21µM*	nt	-26%
C=CCn1c(N)cc(=O)nc1SCC(=O)N(c1ccccc1)c1ccccc1	0%	7%	-1%	0%	5%	-1%
COc1ccc(NC(=O)C2CCCN2C(=O)Oc2ccccc2)cc1 (stereo unspecified)	1%	14%	-3%	4%	-17%	5%
CCCSc1nc2c(cnn2-c2ccccc2)c(=O)n1N	0.79µM*	?	4.5µM*	?	nt	5.4µM*
CCN(CC)C(=O)COC(=O)c1cc(-c2ccco2)nc2ccccc12	10%	4%	1%	-1%	6%	?
CCN(CC(=O)NCc1ccc(Cl)cc1)C(=O)Cc1ccccc1[N+](=O)[O-]	3.5µM*	?	2.5µM*	?	nt	?
C(=Nc1ccc(N2CCOCC2)cc1)c1c[nH]c2ccccc12	24%	?	5%	10%	nt	?
S=C(Nc1ccc2c(c1)OCO2)N1CCN(Cc2ccco2)CC1	?	?	?	15%	nt	1.3µM*
O=[N+]([O-])c1ccc(N=Cc2sc3ccccc3c2O)cc1	?	?	22%	8.2µM*	25µM*	?
COc1ccc(NC(=O)c2cc3ccccc3o2)cn1	2.5µM*	?	2.8µM*	?	nt	13µM*
Cc1ccc(NC(=O)c2ccc(CSc3nccc(C)n3)cc2)cc1	9%	?	19%	-5%	nt	?
COc1ccc2cc(C(=O)C3CCCN(C(=O)c4cccnc4)C3)ccc2c1 (stereo unspecified)	10%	6%	0%	0%	nt	-3%
CCCc1cc(C(=O)Nc2cc(C)ccc2O)no1	-19%	?	27%	15µM*	nt	2.7µM*
O=C(COC(=O)Cc1ccccc1[N+](=O)[O-])NCc1ccccc1Cl	1%	1%	1%	0%	-2%	-1%
CCOC(=O)C1CCCN(C(=O)CCc2nnc(-c3ccc(C(C)=O)s3)o2)C1 (stereo unspecified)	0.79µM*	?	2.5µM*	18µM*	nt	11µM*
CC(C)COc1ccc(/C=C2/Sc3ccccc3C2=O)cc1	22%	?	?	?	?	1.3µM*
O=C(COC(=O)c1ccc[nH]c1=O)NC1CCCC1	-2%	0%	-1%	-2%	-22%	0%
Cc1ccc(-c2nn3c(C)nnc3s2)cc1NC(=O)c1ccc(-c2cccc(Cl)c2)o1	1%	18µM*	-9%	-8%	-31%	?
Cc1ccc(-c2cc(C(=O)N/N=C/c3ccccc3O)n[nH]2)o1	-1%	19%	3%	?	nt	?
CC(C)NC(=O)CC(=O)Nc1ccc2nc3n(c(=O)c2c1)CCCCC3	nt	nt	nt	nt	-9%	-17%
O=C1C=C(c2ccccc2Oc2ccccc2)C[C@@H](c2ccc3c(c2)OCO3)C1	1%	6.5µM*	-1%	-6%	nt	2%
COc1ccc(CCN2C(=O)NC(NC(=O)CCc3ccccc3)(C(F)(F)F)C2=O)cc1OC (stereo unspecified)	-3%	-23%	-4%	-1%	-10%	0%
COc1ccc(Cc2c(O)nc[nH]c2=O)cc1	-1%	-2%	-5%	2%	1%	9%
CCCCNC(=O)c1nn(C)c2c1CSc1ccccc1-2	nt	nt	nt	nt	nt	-2%
C=CCNC(=S)N/N=C/c1ccc(-c2ccc(OC)cc2)o1	-4%	?	13%	-17%	-14%	19µM*
Cc1nc(SCc2ccc(OCCC(C)C)cc2)n[nH]1	?	?	?	?	?	21µM*

Assay outcomes (PubChem BioAssay)
